Results on 8 compounds are retold here after PubChem BioAssay (Tox21).

Assay [1] is described as follows: Nuclear factor erythroid 2-related factor 2/antioxidant responsive element (Nrf2/ARE) small molecule agonists: qHTS cell viability counter screen in human keratinocytes (AID 1919968; active = well fitted curve in the direction sought with a large enough effect in the repeat runs; an effect the other way counts as inactive or inconclusive; note: nearly all actives have a fitted effect of over 55% in size; note: potency is the fitted concentration of half-maximal effect). Put shortly:
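KeratinoSens cells (HaCaT keratinocytes stably carrying an ARE-luciferase reporter) were seeded at 1,500 cells/well and rested 5 h at 37 C/5% CO2. They were then exposed to compounds in DMSO for 23 h. Viability was read by CellTiter-Fluor fluorescence after 1 h.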
On the technique in general: qHTS replaces the single test concentration by a dilution series.

Assay [2] in a line: Nuclear factor erythroid 2-related factor 2/antioxidant responsive element (Nrf2/ARE) small molecule agonists: luciferase reporter gene qHTS assay in human keratinocytes (AID 1919969; note: nearly all actives have a fitted effect of over 35% in size). (Reporter assays use an easily measured gene product as a stand-in for the process of interest.)
Assay [3] concerns the target Gonadotropin-releasing hormone receptor (Homo sapiens) (UniProt P30968). Kind of assay: Human gonadotropin-releasing hormone receptor (GnRHR) small molecule agonists, calcium flux assay in GnRHR-HEK293 cells (AID 1920063). Note: nearly all actives have a fitted effect of over 35% in size. In outline:
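HEK293 cells stably expressing human GnRHR were plated 18 h at 37 °C, loaded with calcium dye 1 h at 37 °C, then given compound in agonist mode; fluorescence (Ex/Em 480/540) read kinetically for 3 min at 1 s intervals.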

Assay [4] has as its target KiSS-1 receptor (Homo sapiens) (UniProt Q969F8). In words: Human kisspeptin (KISS1R) small molecule agonists, calcium flux assay in KISS1R-HEK293 cells (AID 1920064; active = well fitted curve in the direction sought with a large enough effect in the repeat runs; an effect the other way counts as inactive or inconclusive). Put shortly: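 HEK293 cells stably expressing human KISS1R were plated 18 h at 37 °C, loaded with calcium dye for 1 h at 37 °C, then given compound by pin tool. Fluorescence (Ex/Em 480/540) was read kinetically for 3 min.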

Assay [5] can be described thus: G protein-coupled receptor (GPCR) small molecule agonists, calcium flux assay: HEK293 wild type cell line counter screen (AID 1920065). Put shortly: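 Cells were plated and cultured 18 h at 37 C/5% CO2, then loaded with calcium dye for 1 h at 37 C. Compounds in DMSO were pin-transferred in agonist mode, and fluorescence (Ex/Em 480/540) was read kinetically for 3 min at 1 s intervals.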
For orientation: A change in cytosolic calcium serves as a functional read-out for many receptors and channels.

Assay [6] can be described thus: p53 small molecule agonists, cell-based qHTS assay with human liver microsomes (AID 1963577).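 Note: p53 response element beta-lactamase reporter cells with liver microsomes plus NADPH.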 Put shortly:
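With metabolic activation: human liver microsomes (0.5 mg/mL final) plus NADPH (0.5 mg/mL final) added alongside compounds to p53RE-bla cells; 16 h 37 C exposure; beta-lactamase read by LiveBLAzer fluorescence.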

A short description of assay [7]: p53 small molecule agonists, cell-based qHTS assay with rat liver microsomes (AID 1963578). Put shortly:
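Metabolic activation by rat liver microsomes and NADPH, each 0.5 mg/mL final, added right after compounds to p53RE-bla reporter cells (4,000/well, plated 5 h earlier). 16 h at 37 C, then LiveBLAzer substrate for 2 h at room temperature in the dark; fluorescence read-out.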

A short description of assay [8]: p53 small molecule agonists, cell-based qHTS assay with human liver microsomes: qHTS cell viability counter screen (AID 1963579). Note: nearly all actives have a fitted effect of over 45% in size. Put shortly: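 Metabolic activation used human liver microsomes and NADPH, both 0.5 mg/mL final, over 16 hours at 37 C on p53RE-bla cells (4,000/well). Cytotoxicity measured by CellTiter-Glo luminescence, 30 min at room temperature.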

The nature of assay [9]: p53 small molecule agonists, cell-based qHTS assay with rat liver microsomes: qHTS cell viability counter screen (AID 1963580). Note: nearly all actives have a fitted effect of over 45% in size. Put shortly: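 HCT-116 p53RE-bla, 4,000 cells/well, 5 h pre-incubation; cpd + rat liver microsomes 0.5 mg/mL + NADPH 0.5 mg/mL (final); 16 h, 37 C; CellTiter-Glo, 30 min RT; luminescence.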
The target in assay [10] is Muscarinic acetylcholine receptor M1 (Homo sapiens) (UniProt P11229). In words: Cholinergic receptor muscarinic 1 (CHRM1) small molecule antagonists, cell-based qHTS assay (AID 1963588). Note: nearly all actives have a fitted effect of over 40% in size. In outline: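 CHRM1-CHO calcium-flux assay, antagonist mode. Cells were seeded 18 h, dye-loaded 1 h at 37 C and given compound for 5 min at RT, then acetylcholine was added at 50nM. FDSS fluorescence was read 3 min; 15 concentrations, three runs.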

Assay [11] has the same target. In words: Cholinergic receptor muscarinic 1 (CHRM1) small molecule agonists, cell-based qHTS assay (AID 1963589). Note: nearly all actives have a fitted effect of over 35% in size. Put shortly: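 CHO cells stably expressing human CHRM1, seeded 18 h at 37 C/5% CO2, dye-loaded 1 h at 37 C, then given compound in agonist mode; intracellular calcium fluorescence read kinetically at 1 s intervals. Fifteen concentrations, three independent runs.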

Assay [12] in a line: cAMP Responsive Elements (CRE) small molecule agonists, cell-based qHTS assay (AID 1963590). In outline:
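CRE-bla HEK 293T cells in DMEM with 10% dialyzed FBS, NEAA, pyruvate and 25 mM HEPES were plated 18 h at 37 C/5% CO2, then exposed to compounds in DMSO for 3 h before LiveBLAzer B/G FRET substrate addition.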

A short description of assay [13]: cAMP Responsive Elements (CRE) small molecule antagonists, cell-based qHTS assay (AID 1963591; active = well fitted inhibition curve with a large enough effect in the signal ratio in the repeat runs, not every such curve was filed as active; the % refers to the signal ratio). In outline: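 CRE-bla HEK293T cells were plated 18 h at 37 °C/5% CO2, pinned with compound in DMSO, then stimulated with NKH477 at 0.25 uM final for 3 h. LiveBLAzer B/G FRET substrate was added and plates incubated 2 h at room temperature.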
Assay [14] deals with Beta-2 adrenergic receptor (Homo sapiens) (UniProt P07550). Kind of assay: Adrenergic beta2 receptor (ADRB2) small molecule antagonists, cell-based qHTS assay (AID 1963592). Note: nearly all actives have a fitted effect of over 50% in size. Note: potency is the fitted concentration of half-maximal effect. In outline: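 Cells (CHO, stable ADRB2 overexpression) incubated 18-20hr at 37C; compounds added from DMSO; agonist mix (1nM isoproterenol, 100uM IBMX, 25uM Ro-20-1724) added; 0.5hr RT; d2-cAMP and anti-cAMP-cryptate added; 1hr RT; 665/615 nm read.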

For assay [15] the target is unchanged. In words: Adrenergic beta2 receptor (ADRB2) small molecule agonists, cell-based qHTS assay (AID 1963593).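 Note: CHO cells stably overexpressing human ADRB2.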 Put shortly:
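CHO cells stably over-expressing ADRB2 were plated overnight at 37C, then dosed with compounds plus a stimulation mix containing 100uM IBMX and 25uM Ro-20-1724 for 0.5hr at room temperature. cAMP was measured by HTRF competition, 1hr.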

Assay [16] has as its target D(2) dopamine receptor (Homo sapiens) (UniProt P14416). Kind of assay: Dopamine D2 receptor (DRD2) small molecule agonists, cell-based qHTS assay (AID 1963594). Note: nearly all actives have a fitted effect of over 35% in size. Put shortly:
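cAMP accumulation in DRD2-HEK293 cells measured by HTRF after 1 h detection; compounds added 10 min before NKH477 (200nM […]) forskolin-analogue stimulation, 30 min at room temperature, with Ro20-1724 present at 0.1 mM final.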

Assay [17] shares this target. In words: Dopamine D2 receptor (DRD2) small molecule antagonists, cell-based qHTS assay (AID 1963595; active = well fitted inhibition curve with a large enough effect in the signal ratio in the repeat runs, with a control signal flat; the % refers to the signal ratio; note: potency is the fitted concentration of half-maximal effect). In outline: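 HEK293 cells stably expressing DRD2, preincubated with 0.1 mM Ro20-1724 and compounds 10 min, were stimulated with 200 nM NKH477 plus 12 nM quinpirole for 30 min at room temperature; cAMP measured by HTRF (665/620 nm).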
Assay [18] can be described thus: p53 small molecule agonists, cell-based qHTS assay (AID 1963582; active = well fitted activation curve with a large enough effect in the signal ratio in the repeat runs, not every such curve was filed as active; the % refers to the signal ratio). In outline: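 p53RE-bla beta-lactamase reporter cells rested 5 h at 37 C/5% CO2, then received compounds in DMSO by pin transfer and were incubated 16 h at 37 C. LiveBLAzer B/G FRET substrate was loaded for 2 h at room temperature before fluorescence reading.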
Assay [19] addresses 5-hydroxytryptamine receptor 2A (Homo sapiens) (UniProt P28223). Kind of assay: 5-hydroxytryptamine receptor 2A (HTR2A) small molecule antagonists, cell-based qHTS assay (AID 1963586). Note: nearly all actives have a fitted effect of over 45% in size. In outline:
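Antagonist-mode intracellular calcium assay: DOI (4 nM) added after 5 min compound pre-incubation at room temperature to dye-loaded HTR2A-CHO cells. Fluorescence followed for 3 min, sampled every second.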

Assay [20] has the same target. Kind of assay: 5-hydroxytryptamine receptor 2A (HTR2A) small molecule agonists, cell-based qHTS assay (AID 1963587). Note: nearly all actives have a fitted effect of over 30% in size. In outline: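 Kinetic calcium-flux fluorescence (2 min, 1 sec intervals) after compound addition in agonist mode. HTR2A-CHO cells were cultured 18 h, then dye-loaded 1 h at 37 C.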

A number with no mark means an inactive call. Inconclusive results are not listed. Active and inactive are the calls of the source. Unless noted, calls come from the whole dose curve.

Sequence of KiSS-1 receptor (Homo sapiens) (Q969F8 whole entry, looked up): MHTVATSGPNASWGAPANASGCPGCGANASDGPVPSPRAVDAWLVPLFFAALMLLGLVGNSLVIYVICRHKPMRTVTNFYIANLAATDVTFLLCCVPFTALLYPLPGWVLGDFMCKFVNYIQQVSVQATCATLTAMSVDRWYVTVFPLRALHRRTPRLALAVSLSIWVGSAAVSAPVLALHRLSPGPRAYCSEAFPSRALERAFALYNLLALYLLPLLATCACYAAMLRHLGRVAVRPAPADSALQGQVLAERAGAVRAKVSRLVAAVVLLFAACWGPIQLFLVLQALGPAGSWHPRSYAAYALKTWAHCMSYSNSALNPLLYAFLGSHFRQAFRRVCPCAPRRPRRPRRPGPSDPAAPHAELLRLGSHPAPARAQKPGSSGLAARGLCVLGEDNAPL
Sequence of Beta-2 adrenergic receptor (Homo sapiens) (P07550 whole entry, looked up): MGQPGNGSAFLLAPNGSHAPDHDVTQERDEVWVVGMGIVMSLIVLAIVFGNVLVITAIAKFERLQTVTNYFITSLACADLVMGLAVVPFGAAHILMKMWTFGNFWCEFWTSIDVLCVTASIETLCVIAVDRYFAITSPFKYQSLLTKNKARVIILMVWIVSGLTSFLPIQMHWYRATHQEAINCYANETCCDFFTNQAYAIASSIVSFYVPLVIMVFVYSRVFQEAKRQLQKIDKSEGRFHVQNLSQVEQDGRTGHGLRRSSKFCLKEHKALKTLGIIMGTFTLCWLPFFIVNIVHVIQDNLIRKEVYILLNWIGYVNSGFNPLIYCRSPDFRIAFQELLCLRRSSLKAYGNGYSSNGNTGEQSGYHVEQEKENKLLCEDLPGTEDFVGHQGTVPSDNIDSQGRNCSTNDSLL
Sequence of Muscarinic acetylcholine receptor M1 (Homo sapiens) (P11229 whole entry, looked up): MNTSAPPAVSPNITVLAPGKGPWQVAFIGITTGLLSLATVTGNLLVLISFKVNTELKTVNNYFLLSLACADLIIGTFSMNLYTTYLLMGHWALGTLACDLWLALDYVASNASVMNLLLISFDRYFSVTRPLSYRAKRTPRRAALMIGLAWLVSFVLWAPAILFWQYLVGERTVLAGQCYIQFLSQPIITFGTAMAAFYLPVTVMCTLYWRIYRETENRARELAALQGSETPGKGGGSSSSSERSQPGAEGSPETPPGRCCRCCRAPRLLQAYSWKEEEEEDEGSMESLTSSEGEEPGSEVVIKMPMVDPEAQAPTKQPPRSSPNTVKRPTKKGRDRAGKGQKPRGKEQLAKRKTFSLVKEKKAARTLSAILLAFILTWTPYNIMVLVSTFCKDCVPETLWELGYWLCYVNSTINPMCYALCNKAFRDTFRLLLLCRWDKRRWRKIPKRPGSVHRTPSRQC
Sequence of Gonadotropin-releasing hormone receptor (Homo sapiens) (P30968 whole entry, looked up): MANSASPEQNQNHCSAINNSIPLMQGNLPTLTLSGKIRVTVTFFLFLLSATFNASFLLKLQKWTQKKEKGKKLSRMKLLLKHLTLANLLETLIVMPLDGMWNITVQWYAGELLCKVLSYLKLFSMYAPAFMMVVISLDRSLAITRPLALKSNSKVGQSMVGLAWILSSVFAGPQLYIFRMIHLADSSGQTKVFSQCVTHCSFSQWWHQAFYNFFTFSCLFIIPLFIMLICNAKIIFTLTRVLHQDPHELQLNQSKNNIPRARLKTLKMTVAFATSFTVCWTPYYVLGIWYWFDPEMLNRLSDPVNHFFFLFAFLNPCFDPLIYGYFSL
Sequence of D(2) dopamine receptor (Homo sapiens) (P14416 whole entry, looked up): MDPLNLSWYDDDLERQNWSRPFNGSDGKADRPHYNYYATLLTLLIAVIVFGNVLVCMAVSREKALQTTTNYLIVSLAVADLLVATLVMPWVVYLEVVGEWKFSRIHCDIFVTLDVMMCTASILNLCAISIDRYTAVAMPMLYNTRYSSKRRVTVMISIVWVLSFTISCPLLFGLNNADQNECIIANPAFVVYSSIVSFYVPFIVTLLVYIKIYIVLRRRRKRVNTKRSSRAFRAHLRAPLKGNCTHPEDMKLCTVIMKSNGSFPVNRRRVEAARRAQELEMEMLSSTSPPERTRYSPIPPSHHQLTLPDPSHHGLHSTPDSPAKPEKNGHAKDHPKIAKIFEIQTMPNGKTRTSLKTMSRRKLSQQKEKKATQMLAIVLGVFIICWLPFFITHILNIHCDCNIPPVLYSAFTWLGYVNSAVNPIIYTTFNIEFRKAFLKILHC
Sequence of 5-hydroxytryptamine receptor 2A (Homo sapiens) (P28223 whole entry, looked up): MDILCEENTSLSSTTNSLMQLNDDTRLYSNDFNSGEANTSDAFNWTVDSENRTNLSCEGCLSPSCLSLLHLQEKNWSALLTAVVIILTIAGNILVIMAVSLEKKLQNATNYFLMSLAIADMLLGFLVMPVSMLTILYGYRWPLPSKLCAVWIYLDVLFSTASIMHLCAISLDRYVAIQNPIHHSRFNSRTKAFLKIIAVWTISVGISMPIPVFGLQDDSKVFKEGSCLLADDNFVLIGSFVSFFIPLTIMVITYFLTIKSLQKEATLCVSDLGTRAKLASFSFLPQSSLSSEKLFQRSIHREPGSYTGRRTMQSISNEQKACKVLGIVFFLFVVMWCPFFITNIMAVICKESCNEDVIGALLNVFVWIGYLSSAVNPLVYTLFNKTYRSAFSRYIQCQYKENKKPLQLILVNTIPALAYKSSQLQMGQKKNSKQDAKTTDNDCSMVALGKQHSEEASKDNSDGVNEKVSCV

On to `CCCCCCCC/C=C\CCCCCCCC(=O)OC`, for which the Potency entry in assay [1], in assay [2], in assay [3], in assay [6], in assay [7] and in [8] was “inactive” each time. Also, the Potency entry in [9], in assay [10], in assay [11], in assay [12], in assay [13] and in assay [14] was “inactive” in each case. In addition, the Potency entry in assay [15] and in assay [16] was “inactive” each time. For the same compound, the outcome in assay [4] and in assay [5] was inactive.

Turning to `CC(C(=O)O)c1ccc(-c2ccccc2)c(F)c1` (stereo unspecified), the Potency entry in assay [1], in assay [2], in assay [3], in assay [6], in assay [7] and in assay [8] was “inactive” in each case. For the same compound, the Potency entry in [9], in assay [14], in assay [16] and in assay [17] was “inactive” throughout. Further, the result in assay [4] and in [5] was inactive.

Take `CC(=O)OC1CCC(C(C)(C)C)CC1` (stereo unspecified): the Potency entry in assay [1], in assay [2], in [3], in assay [6], in assay [7] and in assay [8] was “inactive” in each case. In addition, the Potency entry in assay [9], in assay [18], in [19], in [20], in assay [10] and in [11] was “inactive” throughout. The Potency entry in assay [12], in assay [13], in assay [14], in [15], in assay [16] and in assay [17] was “inactive” in each case. Also, the outcome in [4] and in assay [5] was inactive.

Consider `O=C1c2ccccc2C(=O)C1c1ccccc1`, for which the Potency entry in [1], in [2], in assay [3], in [6], in assay [7] and in assay [8] was “inactive” each time. Also, the Potency result in assay [9], in [12], in assay [13], in assay [14], in assay [15] and in [16] was “inactive” throughout. In assay [17], the Potency result is “inactive”. The result in assay [4] and in assay [5] was inactive.

In the case of `CCCC[P+](C)(CCCC)CCCC`, the Potency entry in [1], in assay [2], in assay [3], in [6], in assay [7] and in [8] was “inactive” throughout. Also, the Potency result in assay [9], in assay [20], in [10], in assay [11], in assay [14] and in assay [15] was “inactive” each time. Also, the Potency result in assay [16] and in assay [17] was “inactive” each time. Further, the outcome in assay [4] and in [5] was inactive.

Consider `OC1(c2ccc(Cl)c(C(F)(F)F)c2)CCN(CCCC(c2ccc(F)cc2)c2ccc(F)cc2)CC1`, for which the Potency was 6.68 µM (active) in assay [1], 26.6 µM (active) in [14] and 0.119 µM (active) in assay [17]. For the same compound, the Potency entry in [2], in [3], in [6], in assay [7], in [8] and in [9] was “inactive” in each case. The Potency entry in assay [20], in [11] and in [16] was “inactive” throughout. The result in assay [4] and in assay [5] was inactive.

Consider `C=CC/C=C/C/C=C/C/C=C/C`, for which the Potency entry in [1], in [2], in assay [3], in assay [6], in assay [7] and in assay [8] was “inactive” throughout. For the same compound, the Potency entry in assay [9], in [18], in [19], in assay [20], in [10] and in assay [11] was “inactive” in each case. In addition, the Potency entry in [12], in assay [13], in assay [14], in assay [15], in assay [16] and in assay [17] was “inactive” throughout. Also, the outcome in [4] and in assay [5] was inactive.

For `Cc1cc(C(C)(C)C)cc(C)c1CC1=NCCN1`, the Potency entry in [1], in [2], in assay [3], in assay [6], in [7] and in assay [8] was “inactive” each time. Moreover, the Potency entry in assay [9], in [11], in [12], in assay [14] and in assay [16] was “inactive” throughout. Moreover, the outcome in [4] and in [5] was inactive.
